Assay outcomes: PubChem BioAssay, several laboratories
Beta apoptosis: inhibitors of cytokine-induced beta cell apoptosis, primary screen, luminescence; hit rate 0.8% among 300,000; protection from apoptosis, % (test concentration not listed); INS-1E cytokine-induced death, ATP luminescence, 48 h; percent of positive-control rescue, neutral wells zero;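 active means Every replicate reaches about 75%, or at least half do and their mean reaches it too, limit read from the data; inconclusive means At least half of replicates reach the limit but their mean does not; inactive means Under half of replicates reach the limit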;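 further: 0% = cytokine-treated negative control wells and 100% = positive control rescue; higher means more ATP so stronger rescue from cytokine killing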
MPTP inh: mitochondrial permeability transition pore inhibitors, primary screen, biochemical, isolated mouse mitochondria, absorbance; inhibition, % at 10 µM; hit rate 1.4% among 360,000; AID 602449, 2012; Ca2+ swelling absorbance, 30 min;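 active means inhibition of 50% or more, scaled per plate between neutral and stimulator controls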;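 further: 0% = DMSO wells given calcium and 100% = 1 mM EGTA wells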
Mdm2-MdmX inh: inhibitors of human Mdm2-MdmX association, primary screen, cell-based, luminescence, split luciferase, SaOS-2, uHTS. Protein Mdm4 (Homo sapiens) + E3 ubiquitin-protein ligase Mdm2 (Homo sapiens), …. SaOS-2 split-luciferase Mdm2/MdmX complementation. inhibition, % at 8 µM. hit rate 3% among 330,000. AID 485346, 2010;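 active means inhibition of at least 50% at 8 µM in the primary screen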
Target sequence (O15151 whole entry, looked up): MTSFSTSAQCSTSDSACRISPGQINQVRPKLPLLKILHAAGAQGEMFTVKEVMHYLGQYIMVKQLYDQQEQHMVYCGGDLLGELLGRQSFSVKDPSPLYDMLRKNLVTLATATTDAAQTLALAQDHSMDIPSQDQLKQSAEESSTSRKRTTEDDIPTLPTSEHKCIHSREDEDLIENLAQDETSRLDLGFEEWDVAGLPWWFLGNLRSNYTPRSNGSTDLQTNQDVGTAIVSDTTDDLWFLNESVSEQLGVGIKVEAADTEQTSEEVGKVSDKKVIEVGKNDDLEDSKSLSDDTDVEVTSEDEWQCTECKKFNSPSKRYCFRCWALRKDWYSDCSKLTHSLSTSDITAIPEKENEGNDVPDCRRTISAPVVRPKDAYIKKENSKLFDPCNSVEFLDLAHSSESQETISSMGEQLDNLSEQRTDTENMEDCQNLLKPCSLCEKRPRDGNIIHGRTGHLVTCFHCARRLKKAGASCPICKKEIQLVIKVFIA
Target sequence (Q00987 whole entry, looked up): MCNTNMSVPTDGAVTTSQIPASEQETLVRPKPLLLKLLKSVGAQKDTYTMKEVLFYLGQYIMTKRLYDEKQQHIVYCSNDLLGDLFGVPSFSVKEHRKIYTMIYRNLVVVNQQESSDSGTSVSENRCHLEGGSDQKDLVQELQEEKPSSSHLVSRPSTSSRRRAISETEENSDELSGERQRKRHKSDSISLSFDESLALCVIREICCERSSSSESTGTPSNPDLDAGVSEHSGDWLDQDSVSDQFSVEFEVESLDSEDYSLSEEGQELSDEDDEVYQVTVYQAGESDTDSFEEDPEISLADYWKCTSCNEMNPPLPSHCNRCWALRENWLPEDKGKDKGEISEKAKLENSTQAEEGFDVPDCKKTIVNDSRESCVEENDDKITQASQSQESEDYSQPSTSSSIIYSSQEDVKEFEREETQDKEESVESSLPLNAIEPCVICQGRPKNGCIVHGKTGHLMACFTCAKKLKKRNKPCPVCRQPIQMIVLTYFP
CSC inhib: cancer stem cell viability inhibitors, primary screen, luminescence; cancer stem cell-like cells viability; inhibition, % at 7.5 µM; hit rate 1.1% among 300,000; in the data active means inhibition above about 75%; inconclusive means no clear call, values can overlap the other calls; tested in HMLE shEcad cells
SKKanGAS inh: S. pyogenes SKKanGAS growth inhibitors in kanamycin, primary screen, streptokinase expression inhibitor project, SKKanGAS strain, BacTiter-Glo luminescence. hit rate 1.3% among 300,000. 6 h. inhibition, % at 7.5 µM. AID 1662, 2009;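 active means mean replicate score, as percent of positive control median, at least 50; inconclusive means mean below 50 but one replicate at or above 50; inactive means mean and every replicate below 50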;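 further: strain carries kanamycin resistance gene driven by streptokinase promoter and grows in 40 µg/ml kanamycin; loss of luminescence reflects streptokinase promoter inhibition or plain growth inhibition; 0% = median of DMSO wells and 100% = positive control at its reference dose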
NR3A LBD binder: binders of NR3A ligand-binding domain, primary screen, biophysical, differential scanning fluorimetry, uHTS; Tm shift relative to glycine control, % at 25 µM; hit rate 2.5% among 340,000; NR3A LBD differential scanning fluorimetry, Tm shift; 0% = protein alone, 100% = glycine-bound protein; Glutamate receptor ionotropic, NMDA 3A (GRIN3A) ligand-binding domain;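 active means melting temperature shift of at least 10% of the positive control shift, at one fixed dose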
Mdm2 MdmX conf: Mdm2-MdmX complex disruptors, retested hits, confirmation, luminescence, single concentration. shares compounds with Mdm2-MdmX inh. Mdm2-MdmX binding, luminescent assay. inhibition, % at 8 µM. hit rate 55% among 10,000; in the data active means inhibition above about 40%
Full FLuc ctr: full-length luciferase signal inhibition, confirmation, counter-screen for Mdm2/MdmX interaction inhibitor project, cell-based, single concentration, SaOS-2 | shares compounds with Mdm2-MdmX inh | AID 504607, 2011 | inhibition, % at 8 µM | SaOS-2 full-length luciferase counterscreen, luminescence | hit rate 77% among 6,200;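 active means mean inhibition at 8 µM reaching about 37%, which flags the compound as non-specific, limit read from the data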;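 further: p53-null SaOS-2 cells with luciferase driven by a doxycycline-inducible promoter; compound on cells about two nights before reading with doxycycline added after day one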
An asterisk follows results filed as active; ? = inconclusive; nt = no result given. Sampled rows, rich in hits. Any-hit rate of the full collection: about 6.9%.

SMILES | Beta apoptosis | MPTP inh | Mdm2-MdmX inh | CSC inhib | SKKanGAS inh | NR3A LBD binder | Mdm2 MdmX conf | Full FLuc ctr
O=C(Nc1ccccc1)Nc1ccccc1Br | 11.5 | 5.0 | -22.9 | 1.1 | 2.4 | -11.9 | nt | nt
Cc1cccc(-c2nnn3c2nc(NCCc2ccc(S(N)(=O)=O)cc2)c2ccccc23)c1 | 4.0 | -0.3 | 67.4* | -5.9 | 7.2 | 32.7* | 50.2* | 73.7*
CCOc1ccc(C(=O)/C=C/Nc2ccc(S(=O)(=O)N=C(N)N)cc2)cc1 | 1.3 | 1.5 | 73.6* | 19.8 | 7.1 | 0.0 | 13.9 | nt
COC(=O)c1c(-c2ccc(OC)cc2)oc2ccc(-c3ccc(OC)nc3)cc12 | 15.8 | 2.0 | 82.0* | 28.0 | 7.7 | 0.5 | 57.0* | 44.6*
COc1ccc2oc(C(=O)OCC(=O)N(C)C3CCCCC3)c(C)c2c1 | -1.4 | -1.4 | 14.2 | -5.5 | 1.1 | 0.8 | nt | nt
C=C1C(=O)O[C@@H]2[C@H]3O[C@]3(C)CC/C=C(\C)CC[C@@H]12 | -10.9 | -1.3 | 67.6* | -8.5 | nt | 0.0 | 53.7* | 62.2*
O=C(COC(=O)Cc1ccc(Cl)cc1Cl)Nc1ccc(OC(F)F)cc1 | -7.2 | 1.0 | 6.2 | -13.3 | -8.0 | -12.4 | nt | nt
COc1ccc(-c2oc3ccc(-c4ccc5c(c4)OCO5)cc3c2C#CC2(O)CCCCC2)cc1 | nt | 0.2 | 65.0* | 19.6 | 32.1 | -3.1 | 29.1 | nt
CCOC(=O)C1(CC/C(C)=N\NC(N)=O)CC(C)(C)OC1=O (stereo not given) | -3.6 | 0.8 | 17.3 | -10.8 | 0.4 | -3.4 | nt | nt
CCOC(=O)C1CCN(C(=O)C2CCCN(c3ncnc4c3nc3n4CCCCC3)C2)CC1 (stereo not given) | 0.0 | 5.6 | -2.3 | 3.9 | 4.7 | 5.0 | nt | nt
COCCN(C(=S)Nc1ccc(OC)c(Cl)c1)C1CCN(C(C)C)CC1 | -10.8 | -0.3 | -21.5 | 4.9 | -2.5 | 7.1 | nt | nt
CCOC(=O)Cn1c2ccc(OC)cc2c2nc3ccccc3nc21 | nt | 1.3 | 70.4* | 6.7 | -3.4 | -2.7 | 25.4 | nt
O=C(Nc1nc2ccc(Cl)cc2s1)c1ccc(N2CCCCC2)c([N+](=O)[O-])c1 | 18.5 | 13.8 | 60.8* | 14.7 | 2.7 | 15.0* | 42.4* | 53.7*
COc1ccccc1N1CCN(S(=O)(=O)c2ccc3nc(-c4ccccc4)[nH]c3c2)CC1 | 5.6 | 19.0 | 6.6 | 1.8 | 21.6 | 6.5 | nt | nt
C=CC[C@H](CC(=O)N(CCO)Cc1ccccc1)C(=O)N[C@@H](COC(=O)[C@@H](CC=C)CC(=O)OC(C)(C)C)Cc1c[nH]c2ccccc12 | 5.6 | 0.6 | 48.9 | nt | nt | -11.4 | nt | nt
COc1cccc(/C=N/NC(=O)c2cc3c(OC)ccc(OC)c3[nH]2)c1O | 86.4* | 2.0 | 62.4* | 102.5* | 106.5* | -14.3 | 63.4* | 37.8*
CC1c2ccccc2SC(CCCN(C)C)c2ccccc21 (stereo not given) | 3.3 | 0.2 | 52.5* | 10.4 | 3.6 | -1.5 | 3.1 | nt
O=c1ccc(S(=O)(=O)N2CCCC2)cn1Cc1ccc(F)cc1 | -1.3 | 0.3 | -4.2 | 3.9 | nt | -0.1 | nt | nt
Cc1ccccc1NC(=O)CSc1ccc(-c2ccc(-n3cccn3)cc2)nn1 | nt | 1.0 | 17.2 | -5.7 | -0.1 | 0.8 | nt | nt
COc1cc(C(=O)NCC(=O)N2CCN(S(=O)(=O)c3cc(C)ccc3C)CC2)cc(OC)c1OC | 1.5 | -0.6 | 53.3* | 30.7 | -2.7 | -0.8 | 52.5* | 42.2*
CCOC(=O)c1c(NC(=O)CSc2nnc(-c3c[nH]c4ccccc34)n2CCOC)sc2c1CCCCC2 | 31.6 | -0.9 | 56.0* | 14.5 | 24.6 | -3.6 | 17.1 | nt
Cc1ccc(C(C(=O)NCc2ccco2)N(C(=O)CNC(=O)c2cccs2)c2c(C)cc(C)cc2C)cc1 (stereo not given) | -5.9 | -0.4 | 87.0* | 31.7 | 7.8 | -5.5 | 52.9* | 43.2*
O=C(Nc1nc(-c2ccccn2)cs1)c1cc(S(=O)(=O)N2CCOCC2)ccc1F | nt | -1.1 | 53.3* | nt | nt | -3.0 | 28.6 | nt
COC(=O)C1=C(C(=O)OC)[C@@H]2N(C)c3ccccc3[C@@]23C[C@@H](C(=O)OC)N(C(=O)c2ccc(Br)cc2)C3=N1 | -17.3 | 0.7 | 68.1* | 13.3 | 1.7 | 2.3 | 17.1 | nt
CCc1ccc(NC(=O)C(C)Sc2ccc(S(=O)(=O)N3CCN(C)CC3)cn2)cc1 (stereo not given) | 1.7 | -1.5 | 7.9 | nt | nt | -1.6 | nt | nt
SMILES | Beta apoptosis | MPTP inh | Mdm2-MdmX inh | CSC inhib | SKKanGAS inh | NR3A LBD binder | Mdm2 MdmX conf | Full FLuc ctr
CCCCC(=O)N=c1sc2cc([N+](=O)[O-])ccc2n1C | 3.2 | 0.2 | -13.3 | -8.1 | 3.5 | -0.2 | nt | nt
CCOc1ccc(NC(=NCc2ccc3c(c2)OCO3)SC2CC(=O)N(c3ccccc3)C2=O)cc1 (stereo not given) | nt | 7.7 | 59.8* | -9.0 | -7.8 | 5.1 | 6.4 | nt
COc1cc(C2C3=C(COC3=O)Oc3cc4c(cc32)OCO4)cc(OC)c1OC (stereo not given) | nt | -1.3 | nt | nt | nt | -2.3 | nt | nt
COc1ccc(C(=O)c2no[n+]([O-])c2C(=O)c2ccc(OC)cc2)cc1 | -12.7 | -1.4 | 62.5* | -40.0 | -13.5 | -1.4 | 26.4 | nt
CN(C)c1cc[n+](CC(=O)c2ccc(-c3ccccc3)cc2)cc1 | 106.2* | 9.5 | 59.7* | 13.1 | -8.6 | -0.1 | 44.3* | 48.1*
Cc1ccc(C)c(NC(=O)Cn2nnc(C(=O)NCc3cccs3)c2N)c1 | 0.0 | -0.9 | 65.0* | 18.9 | -0.5 | -0.4 | 12.1 | nt
CCCCN(CC(=O)NC1CCCC1)C(=O)C(=O)Nc1ccc2c(c1)OCCO2 | -3.1 | -1.7 | -27.3 | -0.3 | 2.7 | -3.0 | nt | nt
N=c1c2c(ncn1CCN1CCOCC1)Oc1cc(O)ccc1C2c1ccccc1 (stereo not given) | 4.0 | -0.9 | 15.0 | -11.5 | -7.2 | 0.2 | nt | nt
C/C(CC(=O)Nc1cccc(C(F)(F)F)c1)=N/NC(=O)C(=O)NCCO | 2.1 | -0.2 | 8.6 | -12.0 | -17.4 | 2.4 | nt | nt
COc1ccc(C(=O)NCCS(=O)(=O)N2CCc3ccccc3C2)cc1 | nt | 0.4 | 14.3 | -4.6 | -8.1 | 0.6 | nt | nt
COc1ccc(CN2CCN(C(=O)c3c(-c4ccccc4)noc3C)CC2)cc1F | 1.0 | 9.2 | 4.8 | nt | nt | 1.1 | nt | nt
CCN1C(=O)c2cccc3c(S(=O)(=O)N(C(C)=O)c4ccc(OC(C)=O)cc4)ccc1c23 | 14.3 | 1.8 | 61.1* | 6.7 | nt | 3.8 | 1.4 | nt
Cc1ccc2[nH]c(C(=O)N3CCOCC3)cc2c1 | -6.0 | -1.1 | -4.4 | -15.0 | -7.8 | -1.7 | nt | nt
COc1ccc(NC(=O)Nc2cc(C)cc(C)c2)cn1 | -2.9 | 18.6 | 18.0 | -6.6 | -2.8 | -430.0 | nt | nt
